# Source: PubChem (National Center for Advancing Translational Sciences (NCATS))
# AmpC inh detg: qHTS Inhibitors of AmpC Beta-Lactamase (assay with detergent); P00811; AmpC hydrolysis of nitrocefin, absorbance 480 nm, 0.01% Triton; Potency, µM (series often up to 114 µM), usual class: inhibitors; actives 0.041% (n = 370,000); further: nearly all actives have a fitted effect of over 25% in size
# Target sequence (P00811 whole entry, looked up): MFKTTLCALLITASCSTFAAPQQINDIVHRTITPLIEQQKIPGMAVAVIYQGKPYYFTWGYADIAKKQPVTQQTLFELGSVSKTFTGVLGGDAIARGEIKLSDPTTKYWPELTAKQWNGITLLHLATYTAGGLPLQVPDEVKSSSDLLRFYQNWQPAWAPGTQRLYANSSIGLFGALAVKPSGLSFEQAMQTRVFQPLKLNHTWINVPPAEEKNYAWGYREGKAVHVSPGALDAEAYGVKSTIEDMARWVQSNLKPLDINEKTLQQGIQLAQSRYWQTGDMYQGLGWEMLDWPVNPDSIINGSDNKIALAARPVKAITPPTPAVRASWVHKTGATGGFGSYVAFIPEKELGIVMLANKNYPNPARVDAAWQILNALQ
#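 20 mM phosphate pH 7.0 + 0.01% (detergent screen) or 0.0001% Triton X-100; 5.3 nM AmpC reagent; cpd preinc 15 min RT; nitrocefin (800 uM stock) to start; A480 q20 s × 4 min; Activity was normalised to no-enzyme and no-compound control wells.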
# AmpC inh no detg: qHTS Inhibitors of AmpC Beta-Lactamase (assay without detergent); Potency, µM (highest dose often 57.1 µM), most hits filed as inhibitors; AID 485341, 2010; actives 0.52% (n = 330,000); AmpC nitrocefin hydrolysis, absorbance 480 nm, 0.0001% Triton; further: nearly all actives have a fitted effect of over 20% in size
#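 AmpC (5.3 nM in the dispensed reagent) in 20 mM phosphate pH 7.0 with 0.01% (detergent screen) or 0.0001% Triton X-100 was preincubated with compounds for 15 min at room temperature. Nitrocefin was then added from an 800 uM solution, and hydrolysis was followed at 480 nm.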
# NS1 function inh: qHTS Assay for Inhibitors of Influenza NS1 Protein Function; AID 2326, 2010; Potency, µM (top dose mostly 46.1 µM); actives 0.4% (n = 270,000); calls by dose curve; further: actives are rising curves; nearly all actives have a fitted effect of over 50% in size
#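 OD600 was taken as the measure of yeast growth restored by compound in an NS1-expressing S. cerevisiae strain. Cells had been washed out of glucose medium and diluted 1:100 into galactose -URA medium, pH 6.0.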
# Shiga toxin inh: A qHTS for Small Molecule Inhibitors of Shiga Toxin; inhibition, % at 38.7 µM; AID 2315, 2010; Vero cells, Shiga toxin protein synthesis inhibition reporter; actives 9.2% (n = 290,000); in the data active means inhibition mostly above about 28%, no sharp cut-off; inactive means mostly below about 43%
# CHX counter: Cycloheximide Counterscreen for Small Molecule Inhibitors of Shiga Toxin | AID 2314, 2010 | actives 12% (n = 300,000) | cell reporter, cycloheximide protein synthesis inhibition counterscreen | max response, %; in the data active means max response mostly above about 13%, no sharp cut-off; inactive means mostly below about 14%; further: read at 38.3 µM for the half of the compounds with a filed dose
# A number is an active result; i = inactive; ? = inconclusive; nt = not tested or not shown. Only a selection was taken, and hits are over-represented in it overall. Unless noted, the call rests on the fitted dose curve; in most records, active means well fitted curve in the direction sought with a large enough effect; inconclusive means small, poorly fitted or top-dose-only effect, or another doubt; inactive means no such curve, though single readings can be large; an effect the other way counts as inactive or inconclusive.
SMILES,AmpC inh detg,AmpC inh no detg,NS1 function inh,Shiga toxin inh,CHX counter
CCC(=O)NNc1nc2c(F)cccc2s1,i,i,i,i,i
CC(C)OC(=O)c1ccc(NC(=O)c2cncc(Br)c2)cc1,i,i,i,i,19.8
COc1cccc(N2CCN(C(=O)c3cnc4c(-c5ccccc5)c(C)nn4c3C)CC2)c1,i,nt,nt,nt,nt
Cc1cc(NC(=O)c2ccc(-c3ccccc3F)o2)no1,i,i,nt,186,79
CCOc1ccc2nc(SCC(=O)NC3CC3)sc2c1,i,i,i,i,15.1
CCOC(=O)C1=C(C)Nc2ccc(C)cc2S1,i,i,i,i,i
Cc1cccnc1NC(=O)CNC(=O)c1sc2ccccc2c1Cl,i,i,nt,nt,nt
Cc1noc(C)c1COC(=O)c1ccc(S(=O)(=O)NCc2ccco2)cc1,i,i,i,i,16
CC(=O)N1CCn2c3ccc(C)cc3c3cccc1c32,?,i,i,47.1,23.8
COc1cc(C=O)ccc1OCCSc1ccc(Cl)cc1,i,i,i,70.0,22.2
Cc1ccc(S(=O)(=O)N2CCCCC2)cc1NC(=O)COC(=O)Cc1cccc(C(F)(F)F)c1,i,i,i,i,i
CN1N=C2c3ccccc3CCC2C1c1ccc(C(F)(F)F)cc1 (stereo not given),i,i,i,i,i
COc1ccc(CC(=O)NCC(c2ccc(OC)cc2)N(C)C)cc1 (stereo not given),i,i,nt,i,i
COc1ccc(C2Nc3ccccc3C(=O)N2Cc2ccco2)cc1COc1ccc(F)cc1 (stereo not given),i,i,?,40,60
COC(=O)CC[C@@H](C)C1CC[C@H]2[C@H]3CC[C@H]4C[C@@H]5CCC4(C)[C@@]3(O5)[C@@H](Br)[C@@H](Br)[C@@]12C (stereo not given in full),nt,nt,i,nt,nt
Cc1ccc(C)c(NC(=O)c2cnn(-c3ccccc3)c2C)c1,i,i,i,nt,39.8
Cc1cccc(-c2nnc(SC(C)C(=O)N3CCOCC3)o2)c1 (stereo not given),i,i,i,i,i
CCOC(=O)CC(=O)CSc1nc2c(cc1C#N)CCC2,?,i,i,i,i
O=C(Cc1ccccc1)Nc1nc2ccccc2s1,i,i,i,49,26
Nc1nc(OCC(F)(F)F)cc(Oc2ccccc2F)n1,?,i,i,80.0,22.0
CN1CCN(NC(=O)Nc2cccc(F)c2)CC1,i,i,i,i,10.9
CCc1ccccc1NC(=O)c1ccc2nc(C(C)C)oc2c1,i,nt,nt,nt,nt
Cc1ccc(/C=C/C(=O)Nc2ccc(S(N)(=O)=O)cc2)o1,i,i,i,i,i
O=C(NCCCN1CCCC1=O)c1sc2ccccc2c1Cl,i,i,i,39,29
CCOC(=O)c1ccccc1NC(=O)/C=C/C(=O)O,i,i,i,i,i
SMILES,AmpC inh detg,AmpC inh no detg,NS1 function inh,Shiga toxin inh,CHX counter
CCC(=O)N1CCC(c2ccc(OC)cc2)=N1,?,i,i,38,36
O=C(Nc1ccccc1C(F)(F)F)c1ccccn1,i,i,nt,i,32
CCOC(=O)C(C)On1c(-n2nc(C)cc2C)nc2ccccc2c1=O (stereo not given),i,i,i,i,i
O=C1OC[C@H]2CCCN2C(=O)[C@@H](CC(=O)N(CCO)Cc2ccccc2)C/C=C\C[C@@H]1Cc1ccc(F)cc1,nt,i,nt,nt,nt
CCN1CCN(C2=C(NS(=O)(=O)c3ccc(NC(C)=O)cc3)C(=O)c3ccccc3C2=O)CC1,i,i,i,i,i
Cc1ccsc1/C=C1\SC(N)=NC1=O,?,i,i,i,20
O=C(/C=C/c1cn(CC(O)CN2CCCCCC2)c2ccccc12)c1ccccc1 (stereo not given),i,nt,nt,nt,nt
CCOC(CNc1ncnc2sc(-c3ccccc3)cc12)OCC,i,i,i,i,11.6
Cc1cccc(NC(=O)CSc2nccn2Cc2ccc(F)cc2)c1C,i,nt,nt,nt,nt
O=C(Nc1cc2ccc(O)cc2oc1=O)c1ccc(F)cc1,i,nt,nt,nt,nt
Cc1cccc(/C(N)=N/OC(=O)C23CC4CC(CC(C4)C2)C3)c1,i,i,i,83.6,42.4
O=C(CSc1nnc(SCc2cccc3ccccc23)s1)c1ccc2c(c1)OCO2,i,25.1µM,i,i,13.7
O=C1NC(c2ccc(Br)cc2)=N/C1=C/c1ccco1,i,i,i,63,41
COc1oc(=O)c2cc(N)ccc2c1Cl,nt,nt,nt,71.5,61.7
